Experimental data as given in ChEMBL document CHEMBL3988442, “University of Dundee, Small-Polar-MMV Screening Library” (2021).
In all, about 66,000 compounds went through this assay and about 960 (1.5%) showed an effect of 50% or more. The full list was thinned out, with strong results kept by preference.

System: Trypanosoma brucei
Test: Trypanosoma brucei 72 hour study
Assay type: functional, organism-based
Parameters: scale not given: in the data most compounds retested in dose-response had high values

Row | SMILES | Percent Effect (30 µM, 30.03 µM) [%] | Percent Effect (30.3 µM, […]) [%]
1 | CN(C)Cc1cncc2c1CCN(C1CCOCC1)C2.Cl.Cl.Cl |  | -35.22
2 | CN1CC[C@H]2OCC[C@@]2(C(=O)NCCc2ccccn2)C1.O=C(O)C(F)(F)F.O=C(O)C(F)(F)F |  | -17.73
3 | Cc1ccc2c(c1)C(NC(C)C)CC21CCNCC1.Cl (stereo not drawn) |  | -30.38
4 | CCCN1C(=O)CC2(CCCNC2)C1=O.Cl (stereo not drawn) |  | -8.6
5 | Cc1ccc2c(c1)C(NC1CC1)CC21CCNCC1.Cl (stereo not drawn) |  | 51.53
6 | Cc1cccc(CN2C[C@@H]3COC[C@H](NS(C)(=O)=O)[C@@H]3C2)n1.O=C(O)C(F)(F)F.O=C(O)C(F)(F)F |  | -15.48
7 | CC(C)CN1CCC2(C1)CN(c1ncccn1)C2.O=C(O)C(F)(F)F | -1.682 | 
8 | CCN1C[C@@H]2[C@@H](OC)CCN(C(=O)Cc3ccsc3)[C@@H]2C1.O=C(O)C(F)(F)F |  | -11
9 | O=C(O)C(F)(F)F.O=C(O)C(F)(F)F.O=C(O)C(F)(F)F.c1cc(COC[C@]23COC[C@H]2CN(Cc2ccncc2)C3)ccn1 | -36.39 | 
10 | COc1ccccc1C1SCC(=O)Nc2n[nH]cc21 (stereo not drawn) | 40.76 | 
11 | Cc1ccc2c(c1)C1(CCNCC1)CC2NC1CC1.Cl.Cl (stereo not drawn) |  | 15.24
12 | O=C(O)C(F)(F)F.O=C(O)C(F)(F)F.c1ccc(N2CC[C@@H]3CN(Cc4ccncc4)CCO[C@@H]3C2)cc1 |  | 99.05
13 | c1cnc(N2CCCC3(CCN(Cc4ccsc4)C3)C2)nc1 (stereo not drawn) | 44.57 | 
14 | Cc1cc(N2CCC(NC(C)Cc3ccsc3)CC2)nc(C)n1 (stereo not drawn) | 18.53 | 
15 | c1cnc(N2CCCC3(CCN(Cc4cccs4)C3)C2)nc1 (stereo not drawn) |  | -58.76
16 | Cn1ccc2c(C(=O)NC3CN4CCC3CC4)cccc21 (stereo not drawn) | -26.79 | 
17 | COc1cc(C2SCC(=O)Nc3ccsc32)cc(OC)c1O (stereo not drawn) | 23.79 | 
18 | CN(C)CCN1CCN(Cc2cccs2)Cc2cccnc21.O=C(O)C(F)(F)F.O=C(O)C(F)(F)F.O=C(O)C(F)(F)F |  | -59.56
19 | O=C(NC[C@]12COC[C@H]1CN(Cc1cccnc1)C2)c1ccsc1.O=C(O)C(F)(F)F.O=C(O)C(F)(F)F | 39.91 | 
20 | Cn1nc(CN2CCCCC(N)C2)c2c(Cl)cccc21 (stereo not drawn) |  | 88.2
21 | Cc1cccc(-c2ncc(CNC(C)Cc3ncccc3C)cn2)c1 (stereo not drawn) |  | -134.7
22 | O=C(O)C(F)(F)F.O=C(O)C(F)(F)F.c1cnc(N2CC[C@@H]3CN(Cc4ccncc4)CCO[C@@H]3C2)nc1 |  | -15.11
23 | CC(C)n1ccc2ccc(C(=O)NC3CN4CCC3CC4)cc21 (stereo not drawn) | -12.75 | 
24 | COc1cc(C2SCC(=O)Nc3[nH]ncc32)c(OC)c2c1OCO2 (stereo not drawn) |  | 5.203
25 | Cn1ncc2c(NC3CN4CCC3CC4)nc(-c3ccncc3)nc21 (stereo not drawn) |  | 99.69
26 | CCc1ccc(CN2CC[C@@H]3NC(=O)CC[C@@H]32)o1.O=C(O)C(F)(F)F |  | -13.17
27 | COc1ccc(C2SCC(=O)Nc3n[nH]cc32)c(OC)c1OC (stereo not drawn) | -21.04 | 

Row | SMILES | Percent Effect (30 µM, 30.03 µM) [%] | Percent Effect (30.3 µM, […]) [%]
28 | O=C(O)C(F)(F)F.O=S(=O)(C1CC1)N1CCOC2(CCCN(Cc3ccccn3)C2)C1 (stereo not drawn) |  | -44.45
29 | Cc1cc(N2CCC(NC(C)Cc3ccsc3)CC2)nc(N)n1 (stereo not drawn) | 101 | 
30 | Cc1cc(CC(C)NC2CCN(CC(C)C)CC2)[nH]n1 (stereo not drawn) | 11.44 | 
31 | CN(C)CCOCc1cncc2c1CCN(C1CCOC1)C2.O=C(O)C(F)(F)F.O=C(O)C(F)(F)F.O=C(O)C(F)(F)F (stereo not drawn) |  | -50.42
32 | Fc1ccccc1CN1CCCC2(CCN(c3ncccn3)C2)C1 (stereo not drawn) |  | 102.7
33 | O=C(O)C(F)(F)F.O=C(O)C(F)(F)F.O=C(O)C(F)(F)F.c1cncc(CN2CCN3C[C@H](Oc4cncnc4)C[C@H]3C2)c1 |  | -85.06
34 | O=C(O)C(F)(F)F.O=C(O)C(F)(F)F.c1cc(COC[C@]23COC[C@H]2CN(Cc2ccsc2)C3)ccn1 | 16.71 | 
35 | COCc1cncc2c1CCN(Cc1cccs1)C2.O=C(O)C(F)(F)F.O=C(O)C(F)(F)F |  | -85.33
36 | Cl.Cl.NCC1[C@H]2CN(CCc3ccccc3)C[C@@H]12 (stereo partly drawn) |  | 0.5802
37 | O=C(C1CCOCC1)N1C[C@H]2CNC[C@H]2C1 |  | 14.48
38 | O=C(Cc1ccccc1)N1CCC2(CCN2Cc2ccc(F)cc2)C1.O=C(O)C(F)(F)F (stereo not drawn) |  | 10.12
39 | Cc1nc(CN2CCO[C@@H]3CC(COc4ccccn4)C[C@H]32)cs1.O=C(O)C(F)(F)F.O=C(O)C(F)(F)F (stereo partly drawn) |  | -42.66
40 | COCCN1CCC12CCN(C(=O)c1ccc(C)nc1)C2.O=C(O)C(F)(F)F (stereo not drawn) |  | 8.313
41 | Cc1noc(C)c1CN1CC[C@H]2OCC[C@@]2(C(=O)N2CCCC2)C1.O=C(O)C(F)(F)F | -22.78 | 
42 | COc1ccc(OC)c(C2SCC(=O)Nc3n[nH]cc32)c1 (stereo not drawn) | 38.65 | 
43 | CC(Cc1cccc(F)c1)NCc1cnc(N2CCN(C)CC2)nc1 (stereo not drawn) | 94.94 | 
44 | CC(C)N(C)Cc1cncc2c1CCN(CC(=O)N(C)C)C2.Cl.Cl.Cl |  | 7.599
45 | Cc1cccc(-c2ncc(CNC(C)Cc3ccncc3)cn2)c1 (stereo not drawn) |  | -157.2
46 | Cc1cccc(CN2CCC[C@@H]3CN(C(=O)c4ccco4)C[C@@H]32)n1.O=C(O)C(F)(F)F | -18.06 | 
47 | O=C(O)C(F)(F)F.c1cnc(N2C[C@H]3CCN(Cc4ccncc4)C[C@H]3C2)nc1 |  | -2.942
48 | CCO[C@@H]1CC[C@H]2[C@H]1OCCN2CC1CCC1.O=C(O)C(F)(F)F | -19.35 | 
49 | COc1cc(C2SCC(=O)Nc3n[nH]cc32)cc(OC)c1O (stereo not drawn) | 53.45 | 
50 | COc1c(C2SCC(=O)Nc3[nH]ncc32)cc2c(c1OC)OCO2 (stereo not drawn) |  | 46.19
51 | O=C(O)C(F)(F)F.O=C(O)C(F)(F)F.c1cc(COC[C@]23COC[C@H]2CN(CC2CCC2)C3)ccn1 | 51.43 | 
52 | COc1cc(C2SCC(=O)Nc3[nH]ncc32)cc2c1OCO2 (stereo not drawn) |  | 86.32
53 | COc1cc(OC)c(C2SCC(=O)Nc3n[nH]cc32)cc1OC (stereo not drawn) | 60.77 | 
